# Values of other authors, collected in PubChem BioAssay AID977611.
# Out of some 3,900 compounds screened, about 3,900 (100%) were called active. Cut-off not given; nearly all actives show Kd up to about 4200 µM. So high a share suggests a set chosen from earlier hits. The list shows a part of the results. *1 amine or outer side, *2 acyl side, *3 side chain or, on linkers, in order; H or OH if unused. Where a SMILES comes first, the peptide text is derived from it. Non-standard residues stand in square brackets, D forms with d. Square brackets hold non-standard residues; d marks the D form. Residues, ends and D or L forms follow the SMILES beside them. Peptide text beside a SMILES is read from it. [ ]: non-standard residue; d: D form. The star is where a group is joined. Thr(P(OH)3+) = C[C@@H](O[P+](O)(O)O)[C@H](N)C(=O)O; Orn(CH(NH2)2) = NC(N)NCCC[C@H](N)C(=O)O; Lys(Me2) = CN(C)CCCC[C@H](N)C(=O)O; Suc = O=C(CCC(=O)[*:2])[*:1]; Bz = O=C(c1ccccc1)*
# Assay: PubChem AID 977611
# Conditions: PDB protein-ligand complexes, literature Kd
compound,measurement,setting,value
C[C@H](N)C(=O)N[C@@H](CCCNC(N)N)C(=O)N[C@H](C(=O)O)[C@@H](C)O,Kd,"protein: ING4, PDB entry 2vnf",3 µM (active)
C[C@H](N)C(=O)N[C@@H](CCCNC(N)N)C(=O)N[C@H](C(=O)N[C@@H](C)C(=O)O)[C@@H](C)O (H-A[Orn(CH(NH2)2)]TA-OH),Kd,"protein: WD-repeat protein 5(WDR523), PDB entry 2h9p",192 µM (active)
C[C@H](NC(=O)CNC(=O)[C@@H](N)CS)C(=O)N[C@@H](CCCNC(N)N)C(=O)O (H-CGA[Orn(CH(NH2)2)]-OH),Kd,"protein: ?-chain of Hepatocyte growth factor-like protein, PDB entry 2asu",0.001 µM (active)
C[C@H](N)C(=O)N[C@@H](CCCNC(N)N)C(=O)N[C@H](C(=O)N[C@@H](CCCCN)C(=O)N[C@@H](C)C(=O)O)[C@@H](C)O (H-A[Orn(CH(NH2)2)]TKA-OH),Kd,"protein: Baculoviral IAP repeat-containing protein 5, human Survivin, PDB entry 3uef",21 µM (active)
C[C@@H](O)[C@H](NC(=O)CNC(=O)[C@@H](N)CCCNC(N)N)C(=O)O,Kd,"protein: Proto-oncogene tyrosine-protein kinase Src, PDB entry 4hxj",74.3 µM (active)
OC[C@H]1CN[C@@H](O)[C@@H](O)[C@@H]1O,Kd,"protein: MANNOSYL-OLIGOSACCHARIDE 1,2-ALPHA-MANNOSIDASE, PDB entry 4ayr",0.099 µM (active)
C[C@H]1NC(=NCCC[C@H](N)C(=O)O)N[C@H]1O,Kd,"protein: Advanced glycosylation end product-specific receptor V domain, PDB entry 2mov",0.04 µM (active)
C[C@H](N)C(=O)N[C@@H](C)C(=O)N[C@@H](CCCCN(C)C)C(=O)N[C@@H](CO)C(=O)N[C@H](C(=O)NCC(=O)NCC(=O)O)[C@@H](C)O (H-AA[Lys(Me2)]STGG-OH),Kd,"protein: Euchromatic histone-lysine N-methyltransferase 1(Glp), PDB entry 3b95",7 µM (active)
C[C@H](N)C(=O)N1CCC[C@H]1C(=O)N1CCC[C@H]1C(=O)NCC(=O)N[C@H](C(=O)N[C@@H](C)C(=O)N[C@@H](CCCNC(N)N)C(=O)N[C@@H](CCCNC(N)N)C(=O)N[C@@H](CCCCN)C(=O)N[C@@H](CCCNC(N)N)C(=O)N[C@@H](CCCCN)C(=O)N[C@@H](C)C(=O)N[C@@H](CC(=O)O)C(=O)N[C@@H](CO)C(=O)O)[C@@H](C)O (H-APPGTA[Orn(CH(NH2)2)][Orn(CH(NH2)2)]K[Orn(CH(NH2)2)]KADS-OH),Kd,"protein: Signal recognition particle 43 kDa protein, chloroplast, PDB entry 2hug",1.06 µM (active)
H-AGGPTIEEVD-OH,Kd,"protein: Protein UNC-45, PDB entry 4i2w",121 µM (active)
C[C@H](NC(=O)[C@H](CCCCN)NC(=O)[C@H](CCCCN)NC(=O)[C@H](CCCCN)NC(=O)[C@@H](NC(=O)[C@H](CO)NC(=O)CNC(=O)[C@H](CCCCN)NC(=O)[C@@H]1CCCN1C(=O)[C@H](CCC(=O)O)NC(=O)[C@@H]1CCCN1C(=O)[C@H](CCC(=O)O)NC(=O)[C@H](CCCCN)NC(=O)[C@H](CCCNC(N)N)NC(=O)[C@H](CCCCN)NC(=O)[C@H](C)NC(=O)[C@@H](N)CO)[C@@H](C)O)C(=O)N[C@@H](CCCCN)C(=O)N[C@H](C(=O)O)[C@@H](C)O (H-SAK[Orn(CH(NH2)2)]KEPEPKGSTKKKAKT-OH),Kd,"protein: Importin subunit alpha-2, PDB entry 3uvu",0.042 µM (active)
C[C@H](NC(=O)[C@@H](NC(=O)CNC(=O)[C@@H]1CCCN1C(=O)[C@@H]1CCCN1C(=O)[C@H](C)NC(=O)[C@H](CCCCN)NC(=O)[C@@H](N)CCC(N)=O)[C@@H](C)O)C(=O)N[C@@H](CCCNC(N)N)C(=O)N[C@@H](CCCNC(N)N)C(=O)N[C@@H](CCCCN)C(=O)N[C@@H](CCCNC(N)N)C(=O)N[C@@H](CCCCN)C(=O)O (H-QKAPPGTA[Orn(CH(NH2)2)][Orn(CH(NH2)2)]K[Orn(CH(NH2)2)]K-OH),Kd,"protein: A. thaliana cpSRP43 Delta CD3, PDB entry 3ui2",0.43 µM (active)
C[C@H](N)C(=O)N[C@@H](CCCNC(N)N)C(=O)N[C@H](C(=O)N[C@@H](CCCCN(C)C)C(=O)N[C@@H](CCC(N)=O)C(=O)N[C@H](C(=O)N[C@@H](C)C(=O)N[C@@H](CCCNC(N)N)C(=O)N[C@@H](CCCCN(C)C)C(=O)N[C@@H](CO)C(=O)N[C@H](C(=O)NCC(=O)NCC(=O)N[C@@H](CCCCN)C(=O)N[C@@H](C)C(=O)N1CCC[C@H]1C(=O)NCC(=O)NCC(=O)O)[C@@H](C)O)[C@@H](C)O)[C@@H](C)O,Kd,"protein: heterochromatin protein 1 (HP1), PDB entry 1guw",1.9 µM (active)
H-DPGEGPST-OH,Kd,"protein: Ubiquitin carboxyl-terminal hydrolase 7(USP7), PDB entry 1yy6",0.86 µM (active)
CC(C)[C@H](NC(=O)[C@@H]1CCCN1C(=O)[C@@H](N)Cc1ccc(O)cc1)C(=O)N[C@@H](CCCCN)C(=O)N[C@@H](CCCCN)C(=O)N[C@@H](CCCCN)C(=O)N[C@@H](C)C(=O)N[C@@H](CCCNC(N)N)C(=O)N[C@@H](CCCCN(C)C)C(=O)N[C@@H](CO)C(=O)N[C@@H](C)C(=O)NCC(=O)O (H-YPVKKKA[Orn(CH(NH2)2)][Lys(Me2)]SAG-OH),Kd,"protein: Human Chromobox Homolog 3 (CBX3), PDB entry 3tzd",52 µM (active)
O=C1C=C(O)C(=O)C=C1O,Kd,"protein: 5-chloro-2-hydroxyhydroquinone dehydrochlorinase (TftG), PDB entry 4lbp",11.4 µM (active)
CNS(=O)(=O)Nc1nccc(Cc2c(C)c3ccc(Oc4ncccn4)cc3oc2=O)c1F,Kd,"protein: Dual specificity mitogen-activated protein kinase kinase 1, Human MEK1 kinase, PDB entry 3wig",0.0023 µM (active)
CC(C)C[C@H](NC(=O)[C@@H](NC(=O)CNC(=O)c1ccccc1)C(C)C)C(=O)N[C@@H](CCCCNC(=O)CCC(=O)O)C(=O)N[C@@H](CCC(=O)O)C(=O)N[C@@H](Cc1ccc(O)cc1)C(=O)NCC(=O)N[C@H](C(=O)O)C(C)C (Bz-GVLK(Suc)EYGV-OH),Kd,"protein: NAD-DEPENDENT PROTEIN DEACYLASE SIRTUIN-5, MITOCHONDRIAL zebrafish Sirtuin 5, PDB entry 4utn",0.71 µM (active)
CC(C)C[C@H](NC(=O)[C@@H](NC(=O)CNC(=O)c1ccccc1)C(C)C)C(=O)N[C@@H](CCCCN)C(=O)N[C@@H](CCC(=O)O)C(=O)N[C@@H](Cc1ccc(O)cc1)C(=O)NCC(=O)N[C@H](C(=O)O)C(C)C (Bz-GVLKEYGV-OH),Kd,"protein: NAD-DEPENDENT PROTEIN DEACYLASE SIRTUIN-5, MITOCHONDRIAL zebrafish Sirtuin 5, PDB entry 4utr",0.7 µM (active)
same,Kd,"protein: NAD-DEPENDENT PROTEIN DEACYLASE SIRTUIN-5, MITOCHONDRIAL zebrafish Sirtuin 5, PDB entry 4utv",8.2 µM (active)
same,Kd,"protein: NAD-DEPENDENT PROTEIN DEACYLASE SIRTUIN-5, MITOCHONDRIAL zebrafish Sirtuin 5, PDB entry 4utx",5.78 µM (active)
same,Kd,"protein: NAD-DEPENDENT PROTEIN DEACYLASE SIRTUIN-5, MITOCHONDRIAL zebrafish Sirtuin 5, PDB entry 4uu7",0.83 µM (active)
same,Kd,"protein: NAD-DEPENDENT PROTEIN DEACYLASE SIRTUIN-5, MITOCHONDRIAL zebrafish Sirtuin 5, PDB entry 4uu8",0.29 µM (active)
same,Kd,"protein: NAD-DEPENDENT PROTEIN DEACYLASE SIRTUIN-5, MITOCHONDRIAL zebrafish Sirtuin 5, PDB entry 4uua",5.78 µM (active)
CC(=O)n1ccc2nc3ccc(Cl)cc3c-2c1,Kd,"protein: Bromodomain adjacent to zinc finger domain protein 2B BAZ2B Bromodomain, PDB entry 4nra",65 µM (active)
c1ccc(-c2nsc(N3CCCNCC3)n2)cc1,Kd,"protein: INTEGRASE, PDB entry 4ah9",3500 µM (active)
Cc1ccc(C(=O)N(CCCN)[C@@H](C2=C(Cc3ccccc3)C(O)c3ccc(Cl)cc3O2)C(C)C)cc1 (stereo partly specified),Kd,"protein: KINESIN-LIKE PROTEIN KIF11, PDB entry 4bxn",0.01 µM (active)
O[C@@H](CC1c2ccccc2Sc2ccccc21)CN1CCCC1,Kd,"protein: Renin, PDB entry 4gj8",500 µM (active)
Cc1ncc2c(n1)N(C)C(=O)C(=N)C2,Kd,"protein: Caspase-6, PDB entry 4n5d",607 µM (active)
CC[C@H](C)[C@H](NC(=O)CNC(=O)[C@H](CCC(=O)O)NC(=O)CNC(=O)[C@H](CCC(=O)O)NC(=O)[C@H](CCC(=O)O)NC(=O)[C@H](CC(C)C)NC(=O)CNC(=O)[C@H](Cc1ccccc1)NC(=O)[C@H](Cc1c[nH]cn1)NC(=O)[C@H](Cc1ccc(O)cc1)NC(=O)[C@H](CC(=O)O)NC(=O)[C@@H](N)CC(C)C)C(=O)N[C@@H](CCCNC(N)N)C(=O)N[C@@H](CC(=O)O)C(=O)N[C@@H](CC(C)C)C(=O)N[C@@H](Cc1ccccc1)C(=O)N[C@H](C)CC(=O)O,Kd,"protein: The human retinoblastoma tumor suppressor protein (pRb), PDB entry 1o9k",0.34 µM (active)
CC[C@H](C)[C@H](NC(=O)[C@H](CC(C)C)NC(=O)[C@H](Cc1c[nH]cn1)NC(=O)[C@H](CC(=O)O)NC(=O)[C@H](CC(=O)O)NC(=O)[C@H](CCC(=O)O)NC(=O)[C@H](CC(=O)O)NC(=O)[C@@H](NC(=O)[C@H](CC(=O)O)NC(=O)[C@@H](N)CCC(=O)O)[C@@H](C)O[P+](O)(O)O)C(=O)N[C@@H](Cc1ccc(O)cc1)C(=O)N[C@@H](CC(C)C)C(=O)N[C@@H](CCC(=O)O)C(=O)N[C@@H](CCC(=O)O)C(=O)N[C@H](C(=O)N[C@@H](CC(C)C)C(=O)N[C@H](C(=O)N[C@@H](CCCNC(N)N)C(=O)N[C@H](C(=O)O)C(C)C)C(C)C)[C@@H](C)CC (H-ED[Thr(P(OH)3+)]DEDDHLIYLEEILV[Orn(CH(NH2)2)]V-OH),Kd,"protein: C-terminal domain of human RAP74, PDB entry 2k7l",0.7 µM (active)
